Screening results from PubChem.
Shown are actives, neighbours in structure and some others; about 1.3% of the full set was active somewhere.
Vaccinia mCherry: inhibitors of vaccinia virus infection (mCherry reporter signal) | Vaccinia virus mCherry reporter infection, fluorescence | actives 0.63% (n = 310,000) | Potency, µM (series often up to 36.5 µM), most hits filed as inhibitors; calls by dose curve; tested in A549 cells; also: nearly all actives have a fitted effect of over 35% in size
AMA1 RON2 block: disrupts binding of P. falciparum AMA1 to RON2; AID 720542; actives 0.2% (n = 360,000); AlphaScreen AMA1-biotinylated RON2 peptide binding; Potency, µM (top dose mostly 58.2 µM), hits mostly inhibitors; also: nearly all actives have a fitted effect of over 45% in size
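AMA1 (3D7) with his tag at 25 nM final met compounds first, then biotinylated RON2 peptide at 25 nM; detection used donor plus acceptor beads, 10 µg/mL apiece, read by AlphaScreen after 30 min at room temperature.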
AmpC detergent: AmpC beta-lactamase inhibition with detergent present; P00811; AmpC hydrolysis of nitrocefin, absorbance 480 nm, 0.01% Triton; Potency, µM (highest dose often 114 µM), most hits filed as inhibitors; actives 0.041% (n = 370,000); also: nearly all actives have a fitted effect of over 25% in size
Target sequence (P00811 whole entry, looked up): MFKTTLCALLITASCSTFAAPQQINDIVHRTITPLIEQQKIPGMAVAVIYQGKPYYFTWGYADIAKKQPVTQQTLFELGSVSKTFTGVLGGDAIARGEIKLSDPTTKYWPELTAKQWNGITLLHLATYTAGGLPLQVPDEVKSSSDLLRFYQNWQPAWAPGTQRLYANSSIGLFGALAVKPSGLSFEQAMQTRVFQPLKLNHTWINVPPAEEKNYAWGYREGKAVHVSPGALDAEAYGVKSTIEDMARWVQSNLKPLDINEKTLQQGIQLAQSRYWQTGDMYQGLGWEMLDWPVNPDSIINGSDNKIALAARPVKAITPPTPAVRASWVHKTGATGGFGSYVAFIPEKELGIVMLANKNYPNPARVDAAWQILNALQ
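20 mM phosphate pH 7.0 + 0.01% (detergent screen) or 0.0001% Triton X-100; 5.3 nM AmpC reagent; cpd preinc 15 min RT; nitrocefin (800 uM stock) to start; A480 q20 s × 4 min; Activity was normalised to no-enzyme and no-compound control wells.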
SARS PLP yeast: SARS-CoV PLP inhibition in yeast. Potency, µM (titrated, usually from 32.9 µM), actives largely listed as activators. S. cerevisiae expressing SARS-CoV PLpro, growth rescue. actives 0.19% (n = 330,000); calls by dose curve; also: nearly all actives have a fitted effect of over 55% in size
AmpC no deterg: AmpC beta-lactamase inhibition without detergent; Potency, µM (series often up to 57.1 µM), actives largely listed as inhibitors; AmpC nitrocefin hydrolysis, absorbance 480 nm, 0.0001% Triton; P00811; actives 0.52% (n = 330,000); also: nearly all actives have a fitted effect of over 20% in size
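AmpC (5.3 nM in the dispensed reagent) in 20 mM phosphate pH 7.0 with 0.01% (detergent screen) or 0.0001% Triton X-100 was preincubated with compounds for 15 min at room temperature. Nitrocefin was then added from an 800 uM solution, and hydrolysis was followed at 480 nm.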
VACV Venus inh: vaccinia inhibition (Venus reporter) | Vaccinia virus Venus reporter expression, fluorescence | Potency, µM (highest dose often 36.5 µM), actives largely listed as inhibitors | actives 0.46% (n = 330,000); calls by dose curve; tested in A549 cells; also: nearly all actives have a fitted effect of over 30% in size
A number is an active result; n = inactive; u = inconclusive; x = no result shown. Unless noted, calls follow the shape of the dose curve; as a rule, active = well fitted curve in the direction sought with a large enough effect; inconclusive = small, poorly fitted or top-dose-only effect, or another doubt; inactive = no such curve, though single readings can be large; an effect the other way counts as inactive or inconclusive.

SMILES	Vaccinia mCherry	AMA1 RON2 block	AmpC detergent	SARS PLP yeast	AmpC no deterg	VACV Venus inh
Cc1cc(C)c(NC(=O)CSc2nc3c(c(=O)n2C)SC(C)C3)c(C)c1 (stereo not given)	n	n	n	n	3.2µM	n
O=C(O)c1cc([N+](=O)[O-])c(Sc2nc3ccccc3[nH]2)c([N+](=O)[O-])c1	x	n	u	n	n	x
CCCC(=O)NC(c1ccc(C(C)C)cc1)c1ccc2cccnc2c1O (stereo not given)	u	n	u	u	n	n
COc1cc(C2CC(=O)Nc3cc(C)c(C)cc32)cc(OC)c1OC (stereo not given)	u	n	n	n	n	n
O=[N+]([O-])c1ccc(N2CCN(Cc3ccccc3)CC2)c2c1no[n+]2[O-]	u	22.4µM	x	x	x	n
CCOc1ccc(OCC)c(NC(=O)CCc2nc3cccnc3n2-c2ccccc2)c1	n	x	n	x	x	n
Cn1nccc1C(=O)NCC1CCC2(CCN(Cc3ccc(-c4ccc(Cl)cc4)o3)CC2)O1 (stereo not given)	n	x	x	x	x	n
COc1ccc(OC)c(/C=N/NC(=O)c2ccc(Cn3cc([N+](=O)[O-])cn3)o2)c1	n	n	u	n	40µM	n
CN1C(=O)C(=Cc2cccnc2)C(=O)N(C)C1=O	n	n	n	n	n	n
O=C(Cn1cncn1)N1CCOc2ccc(CN3CCN(c4ccccc4)CC3)cc2C1	n	x	x	x	x	n
C=CS(=O)(=O)c1ccc(Oc2ccc(S(=O)(=O)C=C)cc2)cc1	7.1µM	n	n	n	n	10µM
CCOCCCNC(=S)N1C2CCC1CC(NC(=O)NC1CCCCC1)C2 (stereo not given)	n	n	n	n	0.32µM	n
Cc1ccc(NCCN(C)C)c2c(=O)c3cc(O)ccc3sc12	1.4µM	n	x	x	x	u
COc1ccc(NC(=S)NC(NC(=O)c2cccc(Cl)c2)C(Cl)(Cl)Cl)c([N+](=O)[O-])c1 (stereo not given)	u	n	n	n	n	u
CC(C)=CCCC1(C)C=Cc2c(O)c3c(c(CC=C(C)C)c2O1)OC12C(=CC4CC1C(C)(C)OC2(C/C=C(/C)C(=O)O)C4O)C3=O (stereo not given)	13µM	x	x	x	x	11µM
COc1cccc(/C=N/NC(=O)c2cc(-c3ccccn3)nc3ccccc23)c1O	1µM	n	n	n	u	u
Cc1ccc(/C=N/N2CCN(Cc3ccccc3)CC2)cc1	n	13µM	n	n	n	n
COc1ccc(-c2onc(C)c2C)cc1S(=O)(=O)NCC1CCN(Cc2cc(C)ccc2C)CC1	u	x	n	x	x	u
CCOc1ccc(NC(=O)C(=O)NCCCn2ccnc2)cc1	n	n	n	n	0.16µM	n
C=C(C)C1CC=C(C)/C(=N/Nc2ccccc2[N+](=O)[O-])C1 (stereo not given)	n	u	n	n	n	n
COc1ccc(NC(=O)CSc2n[nH]c(-c3ccccn3)n2)cc1	u	u	n	n	n	u
O=C(Cc1cccc2ccccc12)NC(NC(=S)Nc1ccccc1Cl)C(Cl)(Cl)Cl (stereo not given)	n	n	n	n	u	n
CC1=NN(c2ccccc2)C(=O)/C1=C/C=C/c1ccccc1	n	3.2µM	n	n	n	n
O=C(NC(=S)Nc1ccc(F)c(Cl)c1)C1CC1	n	n	n	n	n	n
O=C1Nc2cc(C(=O)N3CCOCC3)ccc2S/C1=C/c1ccccc1F	n	n	x	x	x	u
SMILES	Vaccinia mCherry	AMA1 RON2 block	AmpC detergent	SARS PLP yeast	AmpC no deterg	VACV Venus inh
O=C(N/N=C/c1ccccn1)c1cc(-c2ccc(Cl)s2)[nH]n1	12.6µM	n	n	n	n	n
COC1=C(N)C(=O)c2nc(-c3nc(C(=O)O)c(C)c(-c4ccc(OC)c(OC)c4O)c3N)ccc2C1=O	0.71µM	n	n	n	n	0.63µM
COC(=O)c1cc(CNC(=O)c2cccc(C)c2)cc(NC(=O)c2ccncc2)c1	n	x	x	x	x	n
CCCNC(=O)C1CCC(Cn2c(=O)c3sccc3n(Cc3cccc(OC)c3)c2=O)CC1 (stereo not given)	n	x	n	x	x	n
CC(=O)N(C)c1cc([N+](=O)[O-])ccc1OCc1ccccc1	n	n	x	x	x	n
O=C(N/N=C/c1ccc(O)c(O)c1)c1cccc(S(=O)(=O)N2CCCCC2)c1	n	n	n	n	14.1µM	n
COc1ccc(-c2nnc(NC(=O)c3ccc(F)cc3)o2)cc1	u	n	u	n	22µM	u
NC(=O)CCCn1c(C(=O)c2cc(Cl)c(N)c(Cl)c2)c2ccc([N+](=O)[O-])cc2[n+]1[O-]	u	n	n	n	n	11µM
